Experimental findings from PubChem BioAssay (NCATS) are described below.

The test system of experiment [1] is MKL-2. Nature of the experiment: qHTS assay to identify novel small-molecules to repurpose for Merkel cell carcinoma treatment (AID 1296009). Further: nearly all actives have a fitted effect of over 60% in size. Conditions: MCC and control cell lines, CellTiter-Glo viability, 72 h; series mostly up to 46 µM. The gist of the method:
(§1)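 Dose-response viability screen; 72 hr exposure at 37 degree celsius; CellTiter-Glo added, 10 min room temperature, luminescence read; RLUs scaled between no-cell and DMSO wells.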
(In general: In qHTS, concentration-response curves come from the screen itself.)

The subject of experiment [2] is UISO. The experiment is described as above. The conditions noted are these: MCC and control cell lines, CellTiter-Glo viability, 72 h; series mostly up to 46 µM. The gist of the method: as §1
For orientation: In ATP-based viability assays light output follows the ATP content of the culture.

Experiment [3] relates to WaGa. The description is as above. Conditions: MCC and control cell lines, CellTiter-Glo viability, 72 h; series mostly up to 46 µM. The gist of the method:
as §1

The test system of experiment [4] is C33A. Nature of the experiment: Primary qHTS to identify gynecologic anti-cancer compounds using libraries of approved drugs and bioactive compounds (AID 1345084). Further: nearly all actives have a fitted effect of over 55% in size. Conditions: Gynecologic cancer cell panel viability, ATPlite luminescence, 48 h; series mostly up to 57.5 µM. The gist of the method:
(§2)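 Cells, 1,000 per well, were allowed to settle for 16 h at 37 C before compound addition. Five concentrations were tested for 48 h, and viability was read by ATPlite luminescence after 15 min at room temperature.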

Experiment [5] relates to CASKI. The experiment is described as above. Conditions: Gynecologic cancer cell panel viability, ATPlite luminescence, 48 h; series mostly up to 57.5 µM. The gist of the method:
as §2

Experiment [6] concerns Es-2. The experiment is described as above. The conditions noted are these: Gynecologic cancer cell panel viability, ATPlite luminescence, 48 h; series mostly up to 57.5 µM. The gist of the method: as §2
Experiment [7] concerns HeLa. The experiment is described as above. Conditions: Gynecologic cancer cell panel viability, ATPlite luminescence, 48 h; series mostly up to 57.5 µM. The gist of the method: as §2
For experiment [8], the system named is Hek293T. Described as above. The conditions noted are these: Gynecologic cancer cell panel viability, ATPlite luminescence, 48 h, control line for the selectivity index; series mostly up to 57.5 µM. The gist of the method:
as §2

Experiment [9] relates to CAOV3. Described as above. The conditions noted are these: Gynecologic cancer cell panel viability, ATPlite luminescence, 48 h; series mostly up to 57.5 µM. The gist of the method: as §2

Records with an inconclusive call do not appear. Unmarked numbers belong to inactive results. Active and inactive are the calls of the source. The call rests on the fitted dose curve; in most records, active means well fitted curve in the direction sought with a large enough effect; inconclusive means small, poorly fitted or top-dose-only effect, or another doubt; inactive means no such curve, though single readings can be large; an effect the other way counts as inactive or inconclusive.
Potency means the concentration at half of the fitted maximal effect.

In the case of `C[C@@H]1C[C@H]2[C@@H]3C[C@H](F)C4=CC(=O)C(Cl)=C[C@]4(C)[C@@]3(F)[C@@H](O)C[C@]2(C)[C@@]1(O)C(=O)CO`, the Potency entry in [1], in [2], in experiment [3], in experiment [4], in experiment [5] and in [6] was “inactive” each time. In addition, the Potency result in experiment [7] and in experiment [8] was “inactive” throughout.
In the case of `NCCCC[C@H](N[C@@H](CCc1ccccc1)C(=O)O)C(=O)N1CCC[C@H]1C(=O)O`, the Potency result in [1], in [2], in [3], in experiment [4], in [5] and in experiment [6] was “inactive” throughout. Also, the Potency result in experiment [7] and in [8] was “inactive” in each case.
`CCCC(=O)O[C@]1(C(=O)CO)CC[C@H]2[C@@H]3CCC4=CC(=O)CC[C@]4(C)[C@H]3[C@@H](O)C[C@@]21C`: the Potency result in experiment [1], in experiment [2], in experiment [3], in experiment [4], in experiment [5] and in experiment [6] was “inactive” in each case. In addition, the Potency entry in [7] and in [8] was “inactive” throughout. For the same molecule, the Potency in [9] is 3.55 µM (active).
As for `Cc1cc2c(cc1CC(=O)c1sccc1S(=O)(=O)Nc1onc(C)c1Cl)OCO2`, the Potency result in experiment [1], in experiment [2], in experiment [3], in [4], in [5] and in experiment [6] was “inactive” throughout. Moreover, the Potency entry in experiment [7] and in experiment [8] was “inactive” in each case.
Take `O=c1[nH]c(=O)n([C@H]2CCCO2)cc1F`: the Potency entry in [1], in experiment [2], in experiment [3], in experiment [4], in experiment [5] and in [6] was “inactive” throughout. Also, the Potency entry in experiment [7] and in experiment [8] was “inactive” in each case.
On to `NC(CS)C(=O)O` (configuration not stated), for which the Potency entry in [1], in experiment [2], in [3], in [4], in experiment [5] and in [6] was “inactive” each time. For the same molecule, the Potency result in [7] and in [8] was “inactive” in each case.
`CC1(C)O[C@@H]2[C@@H](CO[C@@]3(COS(N)(=O)=O)OC(C)(C)O[C@@H]23)O1`: the Potency result in experiment [1], in experiment [2], in [3], in experiment [4], in [5] and in experiment [6] was “inactive” in each case. Moreover, the Potency entry in experiment [7] and in experiment [8] was “inactive” each time.
Consider `CCCC(=O)Nc1ccc(OCC(O)CNC(C)C)c(C(C)=O)c1` (configuration not stated), for which the Potency result in experiment [1], in [2], in [3], in experiment [4], in experiment [5] and in experiment [6] was “inactive” throughout. Further, the Potency result in experiment [7] and in experiment [8] was “inactive” in each case.
`CC(C)(C)NC(=O)[C@@H]1CN(Cc2cccnc2)CCN1C[C@@H](O)C[C@@H](Cc1ccccc1)C(=O)N[C@H]1c2ccccc2C[C@H]1O`: the Potency result in [1], in experiment [2], in [3], in experiment [4], in [5] and in experiment [6] was “inactive” throughout. For the same molecule, the Potency result in experiment [7] and in experiment [8] was “inactive” in each case.
Regarding `CC1(C)O[C@@H]2C[C@H]3[C@@H]4C[C@H](F)C5=CC(=O)C=C[C@]5(C)[C@H]4[C@@H](O)C[C@]3(C)[C@]2(C(=O)CO)O1`, the Potency entry in experiment [1], in experiment [2], in experiment [3], in [4], in experiment [9] and in [5] was “inactive” throughout. Also, the Potency result in [6], in experiment [7] and in [8] was “inactive” each time.
As to `CC(=O)OCC(=O)NCCCOc1cccc(CN2CCCCC2)c1`, the Potency result in [1], in [2], in experiment [3], in [4], in experiment [5] and in experiment [6] was “inactive” throughout. Besides, the Potency entry in experiment [7] and in [8] was “inactive” in each case.
With `CC(C)COC(=O)c1ccc(N)cc1`, the Potency entry in [1], in experiment [2], in experiment [3], in [4], in experiment [5] and in [6] was “inactive” each time. In addition, the Potency result in experiment [7] and in experiment [8] was “inactive” in each case.
`Nc1nc2ncc(CNc3ccc(C(=O)N[C@@H](CCC(=O)O)C(=O)O)cc3)nc2c(=O)[nH]1`: the Potency result in [1], in [2], in experiment [3], in experiment [4], in experiment [5] and in experiment [6] was “inactive” in each case. Also, the Potency result in [7] and in experiment [8] was “inactive” throughout.
`CCCCC1=NC2(CCCC2)C(=O)N1Cc1ccc(-c2ccccc2-c2nn[nH]n2)cc1`: the Potency result in experiment [1], in experiment [2], in experiment [3], in [4], in [5] and in [6] was “inactive” throughout. For the same molecule, the Potency result in [7] and in experiment [8] was “inactive” each time.
With `NC(=O)C(=O)N/N=C/c1ccc([N+](=O)[O-])o1`, the results for the Potency in [1], in experiment [2] and in experiment [3] were 7.5 µM (active), 29.9 µM (active) and 15 µM (active), respectively. In addition, the Potency entry in [4], in experiment [9], in experiment [5], in [6], in experiment [7] and in [8] was “inactive” throughout.
On to `O=C(Nc1ccc(Cl)c(Cl)c1)C1CC1`, for which the Potency entry in experiment [1], in experiment [2], in experiment [3], in [4], in experiment [9] and in experiment [5] was “inactive” in each case. The Potency result in experiment [6], in experiment [7] and in [8] was “inactive” each time.
